Experimental findings from PubChem BioAssay AID1739 (National Center for Advancing Translational Sciences (NCATS), 2009) are described below.

The nature of this experiment: Counterscreen Assay for Enhancers of SMN2 Splice Variant Expression: Modulation of SMN1 Expression. The following applies: HEK293 SMN1-luciferase reporter, luminescence, 30-36 h; series mostly up to 22.8 µM. The text has this:
NIH Chemical Genomics Center [NCGC] NIH Molecular Libraries Probe Production centers Network [MLPCN] MLPCN Grant: R03 MH084179-01 Assay Submitter (PI): Elliot Androphy NCGC Assay Overview: Spinal muscular atrophy (SMA) is caused by insufficient levels of the survival motor neuron protein SMN. The SMN locus on chromosome 5q13 contains two inverted copies of SMN called SMN1 and SMN2 which are 99% identical at the amino acid level. SMN1 is a fully functional protein and SMN2 skips exon 7 90% of the time. Skipping of exon 7 produces non-functional protein product. 10% of the SMN2 protein includes exon 7 and is fully functional. In the SMA disease state, mutations in the SMN1 locus are the cause of the disease state. Because only 10% of SMN2 is of the fully functional form, it is not sufficient to overcome the deficiency produced by the loss of the SMN1 product. A therapy that either increase the amount of SMN2 product made or to increase the inclusion of exon 7 has been proposed for the treatment of SMA. We have designed an assay to identify small molecules that can increase the amount of functional SMN2 product by appending a luciferase reporter gene after the native SMN2 gene, such that inclusion of exon 7 in the expressed product places the luciferase sequence in frame, thus generating functional luciferase enzyme. […]
Background: A counterscreen serves to expose hits that act by an unwanted route or on another target.

The structures appear in SMILES notation. Inconclusive results are not listed. Entries that show only a call come without a potency. Activity calls are given as the source filed them. The call rests on the fitted dose curve; in most records, active means well fitted inhibition curve with a large enough effect; inconclusive means small, poorly fitted or top-dose-only effect; inactive means flat fitted curve, though single readings scatter.

With `CC[C@]1(O)CC(O[C@@H]2CC(N(C)C)C(O)C(C)O2)c2c(cc3c(c2O)C(=O)c2c(O)cccc2C3=O)C1C(=O)OC` (some centres not stated), the Potency is 1.12 µM (active).

For the compound `CCc1ccc2nc(N3CCC(C(=O)N4CCC5(CC4)OCCO5)CC3)sc2c1`, the Potency entry is “inactive”.
